{
  "source": "PubChem BioAssay (NCATS)",
  "note": "Records with an inconclusive call do not appear. Unmarked numbers belong to inactive results. The call rests on the fitted dose curve; in most records, active means well fitted cell-killing curve with a large enough effect; inconclusive means small, poorly fitted or top-dose-only effect, or effect the other way; inactive means flat fitted curve, though single readings scatter. On the % scale 0 is the no-effect control and ±100 the full control effect.",
  "data": [
    {"system": "PA-1", "assay": "Primary qHTS to identify gynecologic anti-cancer compounds using libraries of approved drugs and bioactive compounds (AID 1345084); further: nearly all actives have a fitted effect of over 55% in size", "conditions": "Gynecologic cancer cell panel viability, ATPlite luminescence, 48 h; series mostly up to 57.5 µM; activity change, negative = cytotoxicity: at the top concentration", "in_short": "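Luminescence from the ATPlite ATP-monitoring reagent indicates viable cell number; lower signal means cytotoxicity. Cells received compound 16 h after seeding and were exposed for 48 h across five concentrations.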", "values": [
      {"smiles": "CC(=O)N[C@@H](C(=O)O[C@H]1CCC(C)(C)[C@@H]2CCC3=C(COC3=O)[C@@]12C)C(C)C", "activity change, negative = cytotoxicity": "-1.12% [at 38.5 µM]"},
      {"smiles": "CC1OC2OC(=O)C3(C)CC4=C(CO)C5=C(CC(=O)C4(C)C(C1=O)C23)C(C)(C)OC(=O)C5", "note": "(configuration not stated)", "activity change, negative = cytotoxicity": "-5.86% [at 25.3 µM]"},
      {"smiles": "CC1(C)CC2=C3C=CC4C5(C)CCC(O)C(C)(C)C5CCC4(C)C3(C)CCC2(C)C(O)C1", "note": "(configuration not stated)", "activity change, negative = cytotoxicity": "-0.992% [at 25.3 µM]"},
      {"smiles": "COc1cc(O)cc(C)c1C(=O)O[C@H]1[C@@H](OC(C)=O)[C@H](n2ccc(=O)[nH]c2=O)O[C@@H]1CO", "activity change, negative = cytotoxicity": "10.1% [at 25.3 µM]"},
      {"smiles": "Fc1ccc2nc(CCC#Cc3ccccn3)cn2c1", "activity change, negative = cytotoxicity": "5.82%"},
      {"smiles": "C=C[C@H]1C(O[C@@H]2O[C@H](CO)[C@@H](O)[C@H](O)[C@H]2O)OC=C2C(=O)N3CCc4c([nH]c5ccccc45)C3CC21", "note": "(some centres not stated)", "activity change, negative = cytotoxicity": "-1.07% [at 25.3 µM]"},
      {"smiles": "O=C1NC(=O)C(c2cn(-c3ccccc3)nc2-c2ccc(F)cc2)N1", "note": "(configuration not stated)", "activity change, negative = cytotoxicity": "-7.64%"},
      {"smiles": "CC(=O)OC1C(O)C2C(C)C3=CC(=O)OC3(O)CC2C2(C)CCCC(C)(CO)C12", "note": "(configuration not stated)", "activity change, negative = cytotoxicity": "-1.85% [at 25.3 µM]"},
      {"smiles": "O=C(NCc1cccc(O)c1)Nc1nc(-c2ccncc2)cs1", "activity change, negative = cytotoxicity": "-0.309%"},
      {"smiles": "CC1(O)CCCC2(C)C1CCC13CC(CO)C(CCC12)C3", "note": "(configuration not stated)", "activity change, negative = cytotoxicity": "24.3%"},
      {"smiles": "CC1=CC2C(CC1OC1OC(CO)C(O)C(O)C1O)C(C)CC(=O)C2C(C)C", "note": "(configuration not stated)", "activity change, negative = cytotoxicity": "1.8% [at 38.5 µM]"},
      {"smiles": "CC(=O)O[C@@H]1C[C@@H](OC(C)=O)C(C)(C)/C=C/[C@H](C)[C@H](OC(C)=O)[C@@]2(O)C[C@H](C)[C@H](OC(=O)c3ccccc3)[C@@H]2/C=C/1C", "activity change, negative = cytotoxicity": "7.91% [at 25.3 µM]"},
      {"smiles": "O=C(NCc1cccc(O)c1)c1cc2cc(F)ccc2[nH]1", "activity change, negative = cytotoxicity": "-0.424%"},
      {"smiles": "COC1CC(O[C@H]2CC[C@@]3(C)C(CCC4C3[C@H](OC(C)=O)[C@@H](OC(=O)/C=C/c3ccccc3)[C@]3(C)C(C(C)=O)CC[C@]43O)C2)OC(C)C1OC1CC(OC)C(OC2CC(OC)C(OC3OC(C)C(OC4OC(CO)C(O)C(O)C4O)C(OC)C3O)C(C)O2)C(C)O1", "note": "(some centres not stated)", "activity change, negative = cytotoxicity": "-4.15% [at 6.55 µM]"},
      {"smiles": "COc1cc(Br)c(S(=O)(=O)Nc2ccc(C(F)(F)F)c(O[C@@H]3CCN(C)C3)c2)cc1OC", "activity change, negative = cytotoxicity": "-1.97%"},
      {"smiles": "COc1c2ccoc2cc2oc(CO[C@@H]3O[C@H](CO)[C@@H](O)[C@H](O)[C@H]3O)cc(=O)c12", "activity change, negative = cytotoxicity": "-0.144% [at 38.5 µM]"},
      {"smiles": "COC(=O)C1=COC(O[C@@H]2O[C@H](CO)[C@@H](O)[C@H](O)[C@H]2O)[C@H]2[C@@H]1[C@H](OC(=O)CCc1ccc(O)cc1)C[C@]2(C)O", "note": "(some centres not stated)", "activity change, negative = cytotoxicity": "-11.9% [at 25.3 µM]"},
      {"smiles": "COC(=O)N[C@H](C(=O)N1[C@@H]2CC[C@@H](C2)[C@H]1c1nc2ccc(-c3ccc4c(c3)C(F)(F)c3cc(-c5cnc([C@@H]6CCC7(CC7)N6C(=O)[C@@H](NC(=O)OC)C(C)C)[nH]5)ccc3-4)cc2[nH]1)C(C)C", "activity change, negative = cytotoxicity": "8.35% [at 25.3 µM]"},
      {"smiles": "CC(c1ncncc1F)C(O)(Cn1cncn1)c1ccc(F)cc1F", "note": "(configuration not stated)", "activity change, negative = cytotoxicity": "3.78%"},
      {"smiles": "O=C(OC[C@H]1O[C@H](O[C@]2(CO)O[C@H](CO)[C@@H](O)[C@@H]2O)[C@H](O)[C@@H](O)[C@@H]1O)c1ccccc1", "activity change, negative = cytotoxicity": "12.1% [at 25.3 µM]"},
      {"smiles": "CC(C)(C)c1ccc(S(=O)(=O)Nc2ccc(Cl)cc2C(=O)c2cc[n+]([O-])cc2)cc1", "activity change, negative = cytotoxicity": "8.89%"},
      {"smiles": "CC(CO)C1CCC2(C)CC3C(CO)CC(O)C3C(C)(O)C/C=C/12", "note": "(configuration not stated)", "activity change, negative = cytotoxicity": "12.3% [at 38.5 µM]"},
      {"smiles": "CC12CCC3c4ccc(O)cc4CCC3C1CC(OC1OC(C(=O)O)C(O)C(O)C1O)C2O", "note": "(configuration not stated)", "activity change, negative = cytotoxicity": "15.9%"},
      {"smiles": "CCNCc1nc2c(N)nc3ccccc3c2n1CC(C)(C)O", "activity change, negative = cytotoxicity": "1.35%"},
      {"smiles": "OC[C@H]1O[C@@H](OCCc2ccccc2)[C@H](O[C@@H]2OC[C@](O)(CO)[C@H]2O)[C@@H](O)[C@@H]1O", "activity change, negative = cytotoxicity": "5.94% [at 25.3 µM]"},
      {"smiles": "COc1cc(C2Oc3c(OC)cc(CCCO)cc3C2CO)ccc1O[C@H]1O[C@H](C)[C@@H](O)[C@H](O)[C@@H]1O", "note": "(some centres not stated)", "activity change, negative = cytotoxicity": "-3.58% [at 25.3 µM]"},
      {"smiles": "COc1cc2c3c(cc4ccccc4c3c1O)NC2=O", "activity change, negative = cytotoxicity": "18.5%"}
    ]}
  ]
}
